Results from PubChem BioAssay (Tox21).
Calls of active or inactive are those of the source. The call rests on the fitted dose curve; in most records, active means well fitted curve in the direction sought with a large enough effect in the repeat runs; inconclusive means weak or mixed curves; inactive means flat fitted curve, though single readings scatter.
On the % scale 0 is the no-effect control and ±100 the full control effect.

Experiment: qHTS assay to test for compound auto fluorescence at 590 nm (red) in HepG2 cell free culture (AID 720684)
Settings: cell-free medium autofluorescence, red 540/590 nm; series mostly up to 91.3 µM
Excerpt: U.S. Tox21 Program National Center for Advancing Translational Sciences [NCATS] NIH Chemical Genomics Center [NCGC] U.S. Environmental Protection Agency [EPA] National Institutes of Environmental Health Sciences [NIEHS] National Toxicology Program [NTP] U.S. Food and Drug Administration [FDA] Tox21 Assay Overview: Compound auto fluorescence often interferes with screening of the compound library against various biological targets and signaling pathways. Some of these compounds may have fluorophoric properties. Such properties may interfere with the assay outputs resulting in false positives and/or negatives. To decrease such complications and ensure the compound activities are relevant in terms of biological response, the Tox21 10K compound library was screened for auto fluorescence. From the fluorophores used as reporter signals in our screening assays, the auto fluorescence equivalencies of compounds against three fluorophores have been evaluated: Triamterene, Fluorescein and Rose Bengal sodium for blue, green and red fluorescence, respectively. The fluorescence intensities were measured using Excitation/Emission wavelengths at 405/460nm, 485/535nm and 540/590nm for blue, green and red labels, respectively. This assay includes the red fluorescence data.
Tox21 Assay Protocol Summary: 5 uL of culture medium (MEM containing 10% FBS) per well was dispensed into black wall/clear bottom 1536-well plates using a Multidrop Combi Dispenser (ThermoFisher Scientific, Waltham, MA). After 23 nL compound or DMSO vehicle was transferred into assay plate by a pintool work station (Kalypsys, San Diego, CA), fluorescence intensities in the assay plates were measured by an Envision (PerkinElmer, Shelton, CT) plate reader using three labels for measuring blue, green and red fluorescence at […] 460, 535 and 590nm respectively.
For `ClCC(Br)CBr` (stereo not given), the outcome was “inactive”. With `CN1C[C@H](CNC(=O)OCc2ccccc2)C[C@@H]2c3cccc4c3c(cn4C)C[C@H]21` the outcome was “inactive”. In the case of `CCCCN(N=O)C(=N)N[N+](=O)[O-]`, the outcome is reported as “inactive”. In the case of `NS(=O)(=O)C(F)(F)C(F)(F)C(F)(F)C(F)(F)C(F)(F)C(F)(F)C(F)(F)C(F)(F)F`, the outcome is reported as “inactive”. For `NCC(CC(=O)O)c1ccc(Cl)cc1` (stereo not given), the outcome was “inactive”. For `CCOc1nc(F)cc2nc(S(=O)(=O)Nc3c(Cl)cccc3Cl)nn12`, the outcome was “inactive”. With `COC(=O)C(Cl)C(=O)OC` the outcome was “inactive”. For `CCCCC(CC)COP(=O)(Oc1ccccc1)Oc1ccccc1` (stereo not given), the outcome was “inactive”. With `ClC=C(Cl)Cl` the outcome was “inactive”. In the case of `COc1nn(CSP(=S)(OC)OC)c(=O)s1`, the outcome is reported as “inactive”. With `C=CC(=O)OCCCCO` the outcome was “inactive”. With `Cc1ccccc1C(=O)Nc1cccc(OC(C)C)c1` the outcome was “inactive”. In the case of `Brc1ccccc1`, the outcome is reported as “inactive”. For `O=C(NCc1cccnc1)Nc1ccc([N+](=O)[O-])cc1`, the outcome was “inactive”. With `CCCCc1c(C)nc(NCC)nc1OS(=O)(=O)N(C)C` the outcome was “inactive”. In the case of `CC(Cl)C(C)Cl` (stereo not given), the outcome is reported as “inactive”. In the case of `CCC(Br)(CC)C(=O)NC(N)=O`, the outcome is reported as “inactive”. With `CCOP(=O)(OCC)SCCSCC` the outcome was “inactive”. In the case of `CCC(COC(=O)c1cc(OC)c(OC)c(OC)c1)(c1ccccc1)N(C)C` (stereo not given), the outcome is reported as “inactive”. For `CCCCCCC#N`, the outcome was “inactive”. In the case of `[O-][Cl+]O`, the outcome is reported as “inactive”. For `C=CC(=O)OCC(C)C`, the outcome was “inactive”. With `c1ccoc1` the outcome was “inactive”. With `O=C=Nc1ccc(Cl)cc1` the outcome was “inactive”. With `N#C/C(N)=C(/N)C#N` the outcome was “inactive”. In the case of `c1ccc(CN2CCNCC2)cc1`, the outcome is reported as “inactive”. With `Cc1cc(=O)[nH]o1` the outcome was “inactive”. For `CC(C)=CCOc1c2occc2cc2ccc(=O)oc12`, the outcome was “inactive”. In the case of `O=C(C(Cl)(Cl)Cl)C(Cl)(Cl)Cl`, the outcome is reported as “inactive”. For `Cl/C=C\C[N+]12CN3CN(CN(C3)C1)C2`, the outcome was “inactive”. In the case of `CCOc1ccc(C(C)(C)COCc2cccc(Oc3ccccc3)c2)cc1`, the outcome is reported as “inactive”. For `CNC(C)Cc1ccccc1OC` (stereo not given), the outcome was “inactive”. For `COc1cc(Cl)c(OC)cc1Cl`, the outcome was “inactive”. For `O=C(CCl)c1ccc(Cl)cc1Cl`, the outcome was “inactive”. In the case of `O=C(O)C1(c2ccc3c(c2)OC[C@H](Cc2ccc(-c4ccccc4)cc2)[C@H]3O)CCCC1`, the outcome is reported as “inactive”. In the case of `O=Cc1ccc(Cl)cc1Cl`, the outcome is reported as “inactive”. With `OC(c1ccc(Cl)cc1)(c1ccc(Cl)cc1)c1cccnc1` the outcome was “inactive”. In the case of `CO[C@@H]1[C@H](OC(=O)NC(=O)CCl)CC[C@]2(CO2)[C@H]1[C@@]1(C)O[C@@H]1CC=C(C)C`, the fluorescence, % of Rose Bengal is reported as -0.153% [at 18.6 µM] (inactive). For `COP(=O)(OC)O/C(=C/Cl)c1cc(Cl)c(Cl)cc1Cl`, the outcome was “inactive”. With `O=C(OC1CCCCC1)c1ccccc1C(=O)OC1CCCCC1` the outcome was “inactive”.
